Dicer processing – blocks human Dicer maturation of pre-miR-21; Q9UPY3; cat-ELCCA pre-miR-21 Dicer processing, chemiluminescence; hits give high values; z-score at 25 µM; 47,000 tested, 6% active; AID 1347074; in the data active means z-score above about 3, passing the limit was not always enough;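 further: plate controls were vehicle for no effect and no enzyme for full effect; higher signal means more uncleaved substrate so more Dicer inhibition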
The depositor's hits bear a star. The entries come from a sample that favours hits as a whole.

SMILES	Dicer processing
O=S(=O)(c1ccc(F)cc1)N1CCN(Cc2ccc3c(c2)OCO3)CC1	3.16*
CCOC(=O)c1cnc(C(F)(F)F)nc1Sc1n[nH]c(-c2cc(Cl)cc(Cl)c2)n1	-0.46
CSc1nc(C)nc(Nc2ccc(Cl)cc2Cl)c1C#N	-0.83
Cc1nc2c(C)cccc2c2c1CCN2c1cccc(C(F)(F)F)c1	-1.21
Cc1onc(-c2c(Cl)cccc2Cl)c1N	-1.03
Cc1nnc(SCC(=O)Nc2ncc3c(n2)CC(c2ccco2)CC3=O)s1 (centres undefined)	2.79
Cc1cc2nc(NC3=NCN(CCCN4CCOCC4)CN3)nc(C)c2cc1C	1.8
CCCCN1Cc2c(n(Cc3ccccc3)c3cc(-c4ccccc4)nn3c2=O)C1=O	-0.1
Cc1cc(Br)ccc1OCCCN1CCC(C)CC1	0.09
CC(C)N(C(=O)CSc1nc2ccccc2s1)c1ccccc1	-0.03
COc1ccc(N2C(=O)C3C4c5ccccc5C(CO)(c5ccccc54)C3C2=O)cc1 (centres undefined)	-0.87
O=C(NCCO)C(=O)NCC1CCCO1 (centres undefined)	2.72
COc1nc(-c2ccccc2)ccc1-c1noc(-c2ccc(C)cc2)n1	1.48
Cc1ccc(C2c3c(oc4ccccc4c3=O)C(=O)N2c2ccccn2)cc1 (centres undefined)	0.91
COc1ccc(NC(=S)NCCCC2C=NNC2=O)cc1 (centres undefined)	0.41
Cc1cc2nc(-c3ccc4ccccc4c3)cc(C(F)(F)F)n2n1	-1.07
O=C(O)CCCNc1nc(Cl)nc(N2CCOCC2)n1	4.72*
Cc1ccc(C2OC3(C(=O)c4ccccc4C3=O)C3C(=O)N(Cc4ccccc4)C(=O)C23)cc1 (centres undefined)	-1.41
COc1ccc(-c2nn3c(-c4ccccc4)nnc3s2)cc1	-0.84
O=C(O)Cn1c(=O)oc2ccccc21	0.55
N#Cc1c(-c2ccccc2)nc(N/N=C/c2ccco2)[nH]c1=O	0.31
COc1ccc(OCCn2c(C)nc3ccccc32)cc1	0.43
Nc1cc(NC(=O)c2ccccc2O)ccc1Cl	5.62*
Cc1nn2c3ccccc3n(C)c2c1C(N)=O	0.83
Cn1c2c(c(=O)n(C)c1=O)C(c1ccc(-c3ccccc3)cc1)C1=C(N2)c2ccccc2C1=O (centres undefined)	-0.25
SMILES	Dicer processing
Cc1cc(N(CCO)CCO)n2ncnc2n1	-0.5
CSc1nc(N)nc(-c2ccccc2Cl)c1C#N	-1.42
S=C(NNc1c(Cl)cncc1Cl)Nc1ccc(Cl)cc1Cl	6.72*
Cc1ccc(CNc2nc(C)nc(C)c2Oc2ccc(Cl)cc2Cl)cc1	-1.43
c1ccc2c(c1)CC1OC(CC3=N[C@H]4c5ccccc5C[C@H]4O3)=NC21 (some centres undefined)	-0.5
Cn1c(=O)c2c(nc(NCCc3ccc(O)cc3)n2C)n(C)c1=O	-1.24
O=C1c2ccccc2S(=O)(=O)N1c1ccc(F)cc1	-0.06
CCN1C(=O)C2(/C(=C(/O)c3ccc(OC)c(C)c3)C(=O)C(=O)N2CCCN(C)C)c2ccccc21 (centres undefined)	-0.67
O=C(COc1ccc2c(=O)c(-c3ccccc3)coc2c1)OC1CCCCC1	-0.48
CCOC(=O)C1=C(C)N2CCN=C2S1	0.91
Cc1cc2n(n1)C(c1ccc(N3CCCC3)cc1)Nc1ccccc1-2 (centres undefined)	4.48*
Clc1ccc(-c2cn3cc(Cc4ccccc4)sc3n2)cc1	2.41
c1ccc2[nH]c(CSCSCc3nc4ccccc4[nH]3)nc2c1	-0.12
Cc1cc(NS(=O)(=O)c2ccc(Nc3nc(-c4ccc(Cl)cc4)cs3)cc2)no1	2.94
O=c1o[nH]c(-c2ccccc2)c1N=Nc1ccc(Br)c(Cl)c1	0.18
CSc1ccc(C2Nc3ccccc3NC3=C2C(=O)CC(c2ccc4c(c2)OCO4)C3)cc1 (centres undefined)	4.58*
COc1ccc(OC2C(=O)N(CCc3ccc(F)cc3)C2c2ccc3c(c2)OCO3)cc1 (centres undefined)	3.33*
O=C1CS(=O)(=O)CC(=O)N1c1ccc(F)cc1F	0.4
O=C(Oc1ccc2c(=O)c(-c3ccc(Cl)cc3)c(C(F)(F)F)oc2c1)N1CCOCC1	3.96*
COc1ccc(OC)c([N+](=O)[O-])c1N1CCOCC1	-0.37
CCn1cc(C(=O)O)c(=O)c2cc3c(cc21)OCO3	-0.39
COc1cc(/C=C/c2nc(-c3ccccc3O)n(-c3ccccc3)n2)ccc1O	6.04*
CCOC(=O)Cc1cnc(N/N=C2\CCCc3cc(OC)ccc32)s1	1.2
Cc1ccc(NC(=O)C2Sc3nnc(C)n3NC2c2ccc(Cl)cc2)c(Br)c1 (centres undefined)	-0.67
S=c1[nH]nc(Nc2ccccc2Cl)s1	-1.73
SMILES	Dicer processing
CCOC(=O)C1CN(C2CCCCC2)C(=O)C1=O (centres undefined)	5.1*
COc1ccc2[nH]c(C(=O)N3CCCN(C(=O)c4cccs4)CC3)cc2c1	-1.28
CCCCOc1cc(C(F)(F)F)nc2ccc(C)cc12	0.1
O=C1C2=C(c3ccccc3)c3cc(Cl)ccc3C2Sc2ccccc21 (centres undefined)	-0.03
Cn1nc2sc3ccccc3n2c(=O)c1=O	-1.49
O=C(Nc1ccc(OC(F)(F)F)cc1)C1CCc2ccccc2O1 (centres undefined)	-1.82
COc1cc(O)ccc1C1Nc2ccc(C)cc2-c2cc(C)nn21 (centres undefined)	2.71
C=CCOc1cccc(C2c3c(oc4ccccc4c3=O)C(=O)N2Cc2ccc3c(c2)OCO3)c1 (centres undefined)	2.06
COc1ccc2sc(C(=O)O)c(Br)c2c1	4.33*
O=c1[nH]c2ccc(NCc3ccc4c(c3)OCO4)cc2[nH]1	-0.48
CC(CN(C)Cc1ccccc1)OC(=O)C1COc2ccccc2O1 (centres undefined)	3.5*
Cc1cc(C)nc(N2N=C(C(C)C)CC2=O)n1	-5.92
CCOc1ccccc1NC1OC(=O)c2ccccc21 (centres undefined)	0.21
Cc1ccc(N2C(=O)c3oc4ccccc4c(=O)c3C2c2ccc(Cl)cc2)nc1 (centres undefined)	3.83*
CCOC(=O)CNC(=O)Cn1cnc2c1c(=O)n(C)c(=O)n2C	1.66
Cc1ccc(S(=O)(=O)C(CC(=O)c2ccco2)c2ccc(Cl)cc2)cc1 (centres undefined)	2.31
Clc1cccc(Cl)c1Cn1nnc(N2CCOCC2)n1	-0.27
O=S(=O)(Nc1cccc2ccccc12)c1cccs1	2.37
O=C1/C(=C\c2ccc(Cl)c(Cl)c2)SC(=S)N1c1ccc(F)c(F)c1	0.62
CCCn1c(=O)cc(N)n(-c2ccc(Cl)cc2)c1=O	5.06*
Cc1ccccc1-n1c(N)cc(=O)n(Cc2ccco2)c1=O	1.37
O=C1c2cccc3c(N4CCOCC4)ccc(c23)C(=O)N1c1cccc(O)c1	0.21
CCSCCOC(=O)C1=C(C)NC2=C(C(=O)CCC2)C1c1cccc(Oc2ccccc2)c1 (centres undefined)	6.02*
COc1ccc(OCC(=O)N(Cc2cccs2)C2CCS(=O)(=O)C2)cc1 (centres undefined)	-0.03
N#Cc1c(-c2cccs2)cc(-c2cccs2)nc1OCC(=O)c1ccc(-c2ccccc2)cc1	2.51
SMILES	Dicer processing
Cc1ccc2c(C)nc(NC3=NCN(CCN4CCOCC4)CN3)nc2c1	-0.04
C/C(=C\C(=O)c1ccccc1)NCC#N	0.52
O=C(CCSCc1ccco1)NNC(=O)N1Cc2ccccc2Oc2ccc(Cl)cc21	-0.73
CSc1nc(C=Nc2ccc(Cl)cc2)c(O)n1Cc1ccccc1Cl	4.71*
CCOC(=O)c1ccc(NC(=O)CS(=O)(=O)C(C)C)cc1	-0.19
COc1ccc(-c2cn3c4ccccc4nc3n2CCCN2CCOCC2)cc1	3.64*
CCOC(=O)C1=C(C)NC2=C(C(=O)CC(c3cccs3)C2)C1c1ccc(F)cc1 (centres undefined)	-0.12
CCOC(=O)C(O)(NC(=O)c1ccccc1)C(F)(F)F (centres undefined)	-0.97
O=C(Oc1cccc2cccnc12)c1ccccc1Br	-0.83
COc1cccc(C2CC(=O)C3=C(C2)NC(C)=C(C(=O)OCCOC(C)C)C3c2ccc(C)s2)c1 (centres undefined)	-0.29
O=C(Nc1ccccc1)N1CCSCC1	1.61
CC(C)S(=O)(=O)c1csc(NC(=O)Nc2ccccc2Cl)c1Cl	3.77*
Cc1cc(NC(=O)CCC(=O)O)n(C)n1	0.37
